Several values for one entry are separate records, joined by “and”; a condition that tells them apart may be missing. Equal values may be shown once. Among all 5,500 compounds or so, about 2,000 (36%) were called active. Inconclusive results (about 18%) are left out. Rule as the data show it: active = normalized growth mostly below about 0.91 (no sharp cut-off); inconclusive = no clear call, values can overlap the other calls; inactive = mostly above about 0.92. The list shows a part of the results.
Assay: chemical genetic growth profiling, strain panel (AID 1159580);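 also: tested at 20 µM; growth read once vehicle control cultures reached saturation at 30 °C; 1 = growth at the plate median or of vehicle wells; lower values mean less growth of the strain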
Settings: S. cerevisiae deletion strains, growth OD
[1] = locus YJR075W, strain HOC1, hits give low values
[2] = locus YMR307W, strain GAS1, hits give low values
[3] = locus YNL322C, strain KRE1, hits give low values
[4] = locus YPL055C, strain LGE1, hits give low values
[5] = locus YPL241C, strain CIN2, hits give low values

Measured: normalized growth

CN1CCc2cc(O)cc3c2[C@H]1Cc1ccc(O)c(O)c1-3
active: locus YAL013W, strain DEP1, hits give low values 0.844 | locus YCL061C, strain MRC1 (second series), hits give low values 0.794 | [1] 0.492 | [2] 0.798 | [3] 0.786 | [4] 0.575 | [5] 0.876
inactive: locus YAL040C, strain CLN3, hits give low values 1.06 | locus YDR363W, strain ESC2, hits give low values 0.927 | locus YER002W, strain NOP16, hits give low values 1 | locus YGR078C, strain PAC10, hits give low values 0.946 | locus YNL153C, strain GIM3, hits give low values 0.902 | locus YNL175C, strain NOP13, hits give low values 0.994 | locus YNL197C, strain WHI3, hits give low values 1.02 | locus YNL224C, strain SQS1, hits give low values 1.03 | locus YOR083W, strain WHI5 (second series), hits give low values 0.912

COc1cc2c(cc1O)CC1c3c(cc(O)c(OC)c3-2)CCN1C (stereo not given)
inactive: locus YAL021C, strain ccr4, hits give low values 1.02 | locus YAL026C, strain drs2, hits give low values 1.03 | locus YAL030W, strain snc1, hits give low values 1.01 | locus YBL061C, strain skt5, hits give low values 1.02 | locus YBR009C, strain hhf1, hits give low values 1.03 | locus YBR021W, strain FUR4, hits give low values 0.993 | locus YBR023C, strain chs3, hits give low values 1.02 | locus YBR171W, strain sec66, hits give low values 1.01 | locus YBR229C, strain ROT2, hits give low values 0.999 | locus YBR231C, strain swc5, hits give low values 1.01 | locus YBR279W, strain paf1, hits give low values 1.01 | locus YCL011C, strain gbp2, hits give low values 1.02 | locus YCL016C, strain dcc1, hits give low values 1 | locus YCL029C, strain bik1, hits give low values 0.994 | locus YCL061C, strain MRC1, hits give low values 1.01 | locus YCL069W, strain vba3, hits give low values 1.01 | locus YCR088W, strain abp1, hits give low values 1.01 | locus YDL005C, strain med2, hits give low values 1.03 | locus YDL035C, strain GPR1, hits give low values 1 | locus YDL040C, strain nat1, hits give low values 1.01 | locus YDL074C, strain BRE1, hits give low values 1 | locus YDL101C, strain DUN1, hits give low values 0.996 | locus YDL185W, strain tfp1, hits give low values 0.991 | locus YDL192W, strain arf1, hits give low values 0.996 | locus YDR001C, strain nth1, hits give low values 1.01 | locus YDR069C, strain doa4, hits give low values 1.04 | locus YDR101C, strain arx1, hits give low values 0.98 | locus YDR137W, strain rgp1, hits give low values 1.04 | locus YDR159W, strain sac3, hits give low values 1.04 | locus YDR162C, strain NBP2, hits give low values 1 | locus YDR195W, strain ref2 0.999 | locus YDR297W, strain sur2, hits give low values 1.01 | locus YDR318W, strain mcm21, hits give low values 1 | locus YDR334W, strain swr1, hits give low values 1.01 | locus YDR335W, strain msn5, hits give low values 1.01 | locus YDR388W, hits give low values 0.996 | locus YDR392W, strain spt3, hits give low values 0.95 | locus YDR502C, strain sam2, hits give low values 0.993 | locus YEL003W, strain gim4, hits give low values 1.02 | locus YEL037C, strain rad23, hits give low values 1.01 | locus YEL061C, strain CIN8 (second series), hits give low values 1.01 | locus YEL061C, strain CIN8, hits give low values 0.998 | locus YER015W, strain faa2, hits give low values 1.01 | locus YER016W, strain bim1, hits give low values 1.02 | locus YER110C, hits give low values 0.997 | locus YER111C, strain swi4, hits give low values 1.01 | locus YER155C, strain BEM2 (second series), hits give low values 1.03 | locus YER155C, strain BEM2, hits give low values 1 | locus YER167W, strain BCK2, hits give low values 1 | locus YFR010W, strain ubp6, hits give low values 1.02 | locus YGL078C, strain dbp3, hits give low values 0.997 | locus YGL086W, strain mad1, hits give low values 0.978 | locus YGL167C, strain pmr1, hits give low values 1 | locus YGL173C, strain kem1, hits give low values 1.02 | locus YGL227W, strain vid30, hits give low values 1.02 | locus YGL240W, strain doc1, hits give low values 1.01 | locus YGL248W, strain PDE1, hits give low values 1.01 | locus YGL253W, strain hxk2, hits give low values 1 | locus YGR135W, strain pre9, hits give low values 0.986 | locus YGR252W, strain gcn5, hits give low values 0.917 | locus YHR013C, strain ard1, hits give low values 1 | locus YHR027C, strain rpn1, hits give low values 1.02 | locus YHR030C, strain SLT2, hits give low values 1.01 and 0.986 | locus YHR079C, strain IRE1 (second series), hits give low values 0.993 | locus YHR079C, strain IRE1, hits give low values 1.01 | locus YHR094C, strain hxt1, hits give low values 1 | locus YHR129C, strain ARP1, hits give low values 0.994 | locus YHR142W, strain chs7, hits give low values 0.996 | locus YHR200W, strain rpn10, hits give low values 0.988 | locus YIL066C, strain RNR3, hits give low values 1.01 | locus YIL073C, strain SPO22, hits give low values 1.03 | locus YIL125W, strain kgd1, hits give low values 0.986 | locus YIR030C, strain dcg1, hits give low values 0.992 | locus YJL092W, strain hpr5, hits give low values 1.01 | locus YJL095W, strain BCK1 (second series), hits give low values 0.988 | locus YJL095W, strain BCK1, hits give low values 1.01 and 0.996 | locus YJL115W, strain asf1, hits give low values 1.02 | locus YJL129C, strain trk1, hits give low values 1.02 | locus YJL134W, strain LCB3, hits give low values 1.01 | locus YJL154C, strain vps35, hits give low values 1.01 | locus YJL164C, strain tpk1, hits give low values 1.01 | locus YJL166W, strain qcr8, hits give low values 1.01 | locus YJL168C, strain set2, hits give low values 0.988 | locus YJL187C, strain SWE1 (second series), hits give low values 0.998 | locus YJL187C, strain SWE1, hits give low values 1 | locus YJR043C, strain POL32, hits give low values 0.987 | locus YJR066W, strain TOR1, hits give low values 0.946 | [1] 1.01 | locus YKL009W, strain mrt4, hits give low values 1 | locus YKL068W, hits give low values 1.01 | locus YKL085W, strain MDH1 (second series), hits give low values 0.994 | locus YKL085W, strain MDH1, hits give low values 0.994 | locus YKL160W, strain elf1, hits give low values 1.01 | locus YKR001C, strain vps1, hits give low values 1.01 | locus YKR026C, strain gcn3, hits give low values 0.983 | locus YKR091W, strain srl3, hits give low values 1.01 | locus YLL001W, strain dnm1, hits give low values 1 | locus YLL026W, hits give low values 1.02 | locus YLL041C, strain sdh2, hits give low values 1.01 | locus YLR027C, strain aat2, hits give low values 1.01 | locus YLR039C, strain RIC1, hits give low values 1.01 | locus YLR058C, strain SHM2, hits give low values 1.01 | locus YLR102C, strain apc9, hits give low values 0.998 | locus YLR113W, strain HOG1, hits give low values 0.994 | locus YLR221C, strain rsa3, hits give low values 1.01 | locus YLR258W, strain gsy2, hits give low values 1.02 | locus YLR262C, strain YPT6 (second series), hits give low values 1.03 | locus YLR262C, strain YPT6, hits give low values 1.01 | locus YLR268W, strain sec22, hits give low values 0.976 | locus YLR320W, strain mms22, hits give low values 1.02 | locus YLR330W, strain CHS5, hits give low values 1.01 | locus YLR342W, strain FKS1 (second series), hits give low values 0.998 | locus YLR342W, strain FKS1, hits give low values 1 | locus YLR357W, strain rsc2, hits give low values 1.04 | locus YLR370C, strain arc18, hits give low values 1.03 | locus YLR371W, strain rom2, hits give low values 0.996 | locus YLR384C, strain iki3, hits give low values 1.02 | locus YLR418C, strain cdc73, hits give low values 0.98 | locus YML016C, strain PPZ1, hits give low values 1 | locus YML032C, strain rad52, hits give low values 1 | locus YML120C, strain ndi1, hits give low values 1.01 | locus YML124C, strain tub3, hits give low values 0.992 | locus YMR058W, strain fet3, hits give low values 1.01 | locus YMR078C, strain ctf18, hits give low values 1 | locus YMR125W, strain sto1, hits give low values 1.03 | locus YMR129W, hits give low values 1.03 | locus YMR205C, strain PFK2, hits give low values 1.05 | locus YMR223W, strain ubp8, hits give low values 0.986 | locus YMR231W, strain pep5, hits give low values 1.01 | locus YMR263W, strain SAP30, hits give low values 1 | [2] 0.997 | locus YNL067W, strain RPL9B, hits give low values 0.998 | locus YNL071W, strain lat1, hits give low values 1.02 | locus YNL183C, strain NPR1, hits give low values 0.951 | locus YNL209W, strain ssb2, hits give low values 1.01 | locus YNL233W, strain BNI4, hits give low values 0.992 | locus YNL248C, strain rpa49, hits give low values 1 | locus YNL250W, strain rad50, hits give low values 1 | locus YNL271C, strain bni1, hits give low values 0.992 | locus YNL298W, strain CLA4, hits give low values 0.995 | locus YNL307C, strain MCK1, hits give low values 0.994 | locus YNL322C, strain KRE1 (second series), hits give low values 1.01 | [3] 1 | locus YNR049C, strain mso1, hits give low values 1.01 | locus YNR052C, strain pop2, hits give low values 1.01 | locus YOL012C, strain htz1 0.764 | locus YOL147C, strain pex11, hits give low values 0.998 | locus YOR001W, strain rrp6, hits give low values 1.01 | locus YOR061W, strain CKA2, hits give low values 1.01 | locus YOR069W, strain VPS5, hits give low values 1 | locus YOR070C, strain gyp1, hits give low values 1.02 | locus YOR080W, strain dia2, hits give low values 1.01 | locus YOR083W, strain WHI5, hits give low values 0.997 | locus YOR106W, strain vam3, hits give low values 1.03 | locus YOR136W, strain idh2, hits give low values 0.99 | locus YOR144C, strain elg1, hits give low values 0.993 | locus YOR184W, strain ser1, hits give low values 0.992 | locus YOR231W, strain MKK1, hits give low values 1 | locus YOR265W, strain rbl2, hits give low values 1 | locus YOR270C, strain vph1, hits give low values 1.06 | locus YOR290C, strain snf2, hits give low values 0.999 | locus YOR316C, strain cot1, hits give low values 1 | locus YPL051W, strain arl3, hits give low values 0.994 | [4] 0.988 | locus YPL078C, strain atp4, hits give low values 1.01 | locus YPL106C, strain sse1, hits give low values 1.04 | locus YPL240C, strain hsp82, hits give low values 1.01 | [5] 1 | locus YPL256C, strain CLN2, hits give low values 0.961 | locus YPR119W, strain clb2, hits give low values 0.998 | locus YPR141C, strain kar3, hits give low values 0.985 | locus YPR163C, strain tif3, hits give low values 0.996 | locus YPR167C, strain met16, hits give low values 1 | strain wtn01, hits give low values 0.97
